# Screens as filed in PubChem BioAssay.
# Rows were chosen to be rich in hits. Some 32% of all compounds tested hit in one or more screens of this group.
# PostGolgi ctrl: inhibits growth of the yeast control strain; inhibition, % at 10 µM; efflux-deficient yeast background strain, growth absorbance A615, 16 h; 98,000 compounds, 5% hits; AID 738
# CYP2C9 inh: blocks human cytochrome P450 2C9; P11712; CYP2C9 Supersomes, luciferin-H conversion, luminescence; inhibition, % at 5 µM; 96,000 compounds, 20% hits; AID 777;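 active = blocking of liver enzyme CYP2C9 beyond about 50% at 5 µM, limit read from the data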
# CYP2C9 activ: increases human cytochrome P450 2C9 activity | P11712 | recombinant CYP2C9, luciferin-H conversion, luminescence; hits give high values; factor 1 = untreated enzyme, 0 = blocked | activation factor at 5 µM | 96,000 compounds, 1.4% hits | AID 1024;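 active = activation factor of 2 or more for CYP2C9 at a 5 µM dose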;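 note: 0 = sulfaphenazole-blocked wells and 1 = vehicle-only wells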
# CYP2C19 inh: blocks human cytochrome P450 2C19; P33261; CYP2C19 Supersomes, luciferin-H EGE luminescence, 30 min; inhibition, % at 5 µM; 96,000 compounds, 21% hits; AID 778;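 active = CYP2C19 inhibition above a set limit at 5 µM in the primary screen, cut at about 50% in these data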;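 note: plate controls were negative control wells for no effect and 2.5 mM tranylcypromine positive control for full effect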
# Target sequence (P33261 whole entry, looked up): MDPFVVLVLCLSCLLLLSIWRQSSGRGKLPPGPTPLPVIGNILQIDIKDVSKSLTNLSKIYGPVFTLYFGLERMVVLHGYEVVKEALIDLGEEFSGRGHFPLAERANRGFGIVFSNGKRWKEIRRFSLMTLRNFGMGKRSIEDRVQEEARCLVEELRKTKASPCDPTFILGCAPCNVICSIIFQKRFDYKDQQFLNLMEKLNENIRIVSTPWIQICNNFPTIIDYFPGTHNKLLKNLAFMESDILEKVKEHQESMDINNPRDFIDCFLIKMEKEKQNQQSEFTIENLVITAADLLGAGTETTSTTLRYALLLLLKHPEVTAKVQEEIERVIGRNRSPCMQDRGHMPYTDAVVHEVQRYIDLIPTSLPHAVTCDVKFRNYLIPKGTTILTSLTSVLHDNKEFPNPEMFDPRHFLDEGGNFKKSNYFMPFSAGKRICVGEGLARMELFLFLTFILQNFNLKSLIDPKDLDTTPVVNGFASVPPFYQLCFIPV
# PostGolgi yeast: growth inhibition of a yeast mutant, post-Golgi transport screen; post-Golgi transport phenotypic cell assay; inhibition, % at 10 µM; 98,000 compounds, 0.9% hits;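 note: yeast cells grown in 1536-well plates; yeast grown about 18 h at 30C before absorbance read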
# CYP2C19 act: increases human CYP2C19 enzyme activity. activation factor at 5 µM. 96,000 tested, under 10 active. recombinant CYP2C19, luciferin-H EGE luminescence; hits give high values; 0 = fully inhibited enzyme, 1 = untreated enzyme. P33261;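 active = activation factor of at least 2 at 5 µM in the primary screen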;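 note: 0 = wells with 2.5 mM tranylcypromine and 1 = vehicle-only wells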
# * = called active by the depositor; . = not tested or not shown. Cut-off read from the data, not from the text of the source, unless noted: active = inhibition above about 30%; inactive = the rest.
SMILES,PostGolgi ctrl,CYP2C9 inh,CYP2C9 activ,CYP2C19 inh,PostGolgi yeast,CYP2C19 act
CCOC(=O)N1CCN(C(=O)Nc2ccccc2Cl)CC1,12,-5,1,16,7,0.8
CCOC(=O)CC(=O)CSc1ncnc2c1oc1ccccc12,14,39,0.6,44,1,0.6
O=C(NCc1cccc(Cl)c1)c1cnn2c1NC(c1ccco1)CC2C(F)(F)F (stereo not drawn),16,41,0.6,49,-3,0.5
CCOc1ccc(S(=O)(=O)N2c3ccccc3CC2C)cc1 (stereo not drawn),26,94*,0.1,52*,-4,0.5
Cc1ccc(N(C(=O)C2CCCC2)C2C=CS(=O)(=O)C2)cc1C (stereo not drawn),-1,5,0.9,10,-4,0.9
O=C(C1CCC1)N1CCc2cc(S(=O)(=O)N3CCCCC3)ccc21,8,36,0.6,24,-9,0.8
O=C1c2ccccc2C(Nc2ccc3c(c2)OCCO3)N1Cc1ccccc1 (stereo not drawn),12,98*,0,99*,-14,0
CC1CCc2cc(F)ccc2N1C(=O)CCC(=O)O (stereo not drawn),-1,-3,1,-2,5,1
O=C(Nc1nccs1)C1CCN(S(=O)(=O)c2c(Cl)cccc2Cl)CC1,9,40,0.6,92*,2,0.1
Cc1ccc(-c2nnn(CC(=O)N(c3ccccc3)C(C(=O)NCC3CCCO3)c3ccc(Cl)cc3)n2)cc1 (stereo not drawn),19,88*,0.1,62*,2,0.4
CC(C)OCCCNS(=O)(=O)c1ccc2ccccc2c1,-1,-237,3.4*,39,-4,0.6
COCn1c(-c2cccc(Br)c2)nc2ccccc21,8,69*,0.3,86*,2,0.1
Cc1ccc2nsnc2c1S(=O)(=O)N(CCO)Cc1cc2cc3c(cc2[nH]c1=O)OCCO3,11,16,0.8,-2,-4,1
CCN1C(=O)c2ccccc2S(=O)(=O)c2ccc(C(=O)NCc3cccnc3)cc21,-4,98*,0,58*,-6,0.4
CC1=N/C(=C\c2ccc([N+](=O)[O-])cc2)C(=O)N1c1ccc(Br)c(C)c1,2,30,0.7,18,6,0.8
Cc1ccc2c(c1)N(CC(=O)NC1CCCc3ccccc31)C(=O)CO2 (stereo not drawn),34*,2,1,47,-2,0.5
Nc1ccc2nc(-c3ccccc3)[nH]c2c1,-1,6,0.9,19,-2,0.8
COc1ccccc1N1CCN(C(c2ccc(F)cc2)c2nnnn2C(C)C)CC1 (stereo not drawn),7,46,0.5,52*,-2,0.5
Cc1ccc2nc(NC(=O)CSCc3ccccc3)sc2c1,-2,3,1,4,-6,1
COCc1cc(C)nc(NC2CCCCC2)c1C#N,11,4,1,-4,-3,1
CC(C)NC(=O)C1(O)c2ccccc2NC(=O)N1c1ccc(Cl)c(Cl)c1 (stereo not drawn),15,46,0.5,26,19,0.7
Fc1ccc(CNc2cnccn2)cc1,17,17,0.8,10,17,0.9
Cc1ccc(C)c(C(=O)CSc2n[nH]c(-c3ccncc3)n2)c1,0,99*,0,98*,-1,0
COc1ccc(NC(=O)C2CC(=O)n3cnnc3S2)cc1 (stereo not drawn),-2,3,1,6,-7,0.9
Clc1ccccc1OCc1nc(-c2ccncc2)no1,11,98*,0,98*,1,0
SMILES,PostGolgi ctrl,CYP2C9 inh,CYP2C9 activ,CYP2C19 inh,PostGolgi yeast,CYP2C19 act
CCCC(=O)Nc1ccc(C(=O)/C=C/c2ccc(SC)cc2)cc1,1,73*,0.3,50*,-3,0.5
CC(=O)c1cc2c(cc1NC(=O)Nc1cccc(Cl)c1)OCCO2,9,4,1,-4,-5,1
CCOC(=O)NC(Nc1ccc(S(N)(=O)=O)cc1)(C(=O)OCC)C(F)(F)F (stereo not drawn),0,-1,1,8,32*,0.9
COc1ccc(CCNC(=O)Cn2cnc3c(cnn3-c3ccccc3Cl)c2=O)cc1OC,2,4,1,14,6,0.9
O=C(CSc1nc(N2CCCCC2)nc(N2CCCCC2)n1)c1ccccc1,5,79*,0.2,47,2,0.5
Cc1ccc(S(=O)(=O)C2(C(=O)NCc3ccc4c(c3)OCO4)CC2)cc1,10,64*,0.4,69*,-3,0.3
COC(=O)c1sccc1NC(=O)CN(C)NS(=O)(=O)c1ccc(Cl)cc1,-1,11,0.9,15,-5,0.8
O=C(c1cc2nc(-c3cccs3)cc(C(F)(F)Cl)n2n1)N1CCCc2ccccc21,28,89*,0.1,32,-6,0.7
Cc1nc2ccccc2c2oc(C(=O)NCC3COc4ccccc4O3)cc12 (stereo not drawn),42*,36,0.6,5,5,0.9
CCOC(=O)C1CCCN(c2c(Nc3cc(C)cc(C)c3)c(=O)c2=O)C1 (stereo not drawn),2,31,0.7,40,1,0.6
Cc1cc(S(=O)(=O)Nc2ccc(C(=O)N3CCN(C(=O)c4ccco4)CC3)cc2)ccc1F,8,46,0.5,13,8,0.9
COC(=O)CSc1nnc(-c2sc3ccccc3c2Cl)o1,2,12,0.9,4,3,1
CCn1ncc2c(OCc3ccc(C#N)cc3)cc(C)nc21,19,63*,0.4,64*,9,0.4
Cc1ccc(S(=O)(=O)NCCSCc2ccccc2)cc1,16,.,.,.,-1,.
COc1ccc(N2CCN(CC(=O)Nc3nnc(-c4ccccc4)s3)CC2)cc1,-1,.,.,.,-1,.
O=C(CC1CCS(=O)(=O)C1)Nc1ccc[nH]c1=O (stereo not drawn),2,-5,1.1,15,2,0.8
COC(=O)CSc1nc2cc(OC)ccc2cc1C#N,7,41,0.6,17,0,0.8
CC(C)C(=O)Nc1cccc(C(=O)Nc2nccs2)c1,9,86*,0.1,20,-3,0.8
CCn1c(SCC(=O)NCC(=O)Nc2ccc(F)cc2)nnc1-c1cccs1,14,93*,0.1,31,21,0.7
Cc1cc(OCC(=O)NCCN2CCOCC2)ccc1Br,3,-9,1.1,85*,3,0.2
